Measured values as given in PubChem BioAssay AID1159580 (chemical genetic matrix, 2015).
The campaign covered roughly 5,500 compounds. About 2,000 (36%) were called active. About 18% were inconclusive and are not listed. No stated cut-off is given here; in the data, active means normalized growth mostly below about 0.91 (no sharp cut-off); inconclusive means no clear call, values can overlap the other calls; inactive means mostly above about 0.92. The list shows a part of the results.

Experiment: chemical genetic growth profiling, strain panel (AID 1159580);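 further: tested at 20 µM; growth read once vehicle control cultures reached saturation at 30 °C; 1 = growth at the plate median or of vehicle wells; lower values mean less growth of the strain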
Conditions: growth OD

Measured: normalized growth

C[C@@H]([C@H](O)c1ccccc1)N(C)C
inactive: S. cerevisiae deletion strains, locus YAL013W, strain DEP1, hits give low values 1.01 | S. cerevisiae deletion strains, locus YAL021C, strain ccr4, hits give low values 1.01 | S. cerevisiae deletion strains, locus YAL026C, strain drs2, hits give low values 1.01 | S. cerevisiae deletion strains, locus YAL030W, strain snc1, hits give low values 1.02 | S. cerevisiae deletion strains, locus YBL061C, strain skt5, hits give low values 1.01 | S. cerevisiae deletion strains, locus YBR009C, strain hhf1, hits give low values 1.01 | S. cerevisiae deletion strains, locus YBR021W, strain FUR4, hits give low values 0.983 | S. cerevisiae deletion strains, locus YBR023C, strain chs3, hits give low values 1.01 | S. cerevisiae deletion strains, locus YBR171W, strain sec66, hits give low values 1.03 | S. cerevisiae deletion strains, locus YBR229C, strain ROT2, hits give low values 1 | S. cerevisiae deletion strains, locus YBR231C, strain swc5, hits give low values 1.01 | S. cerevisiae deletion strains, locus YBR279W, strain paf1, hits give low values 1.02 | S. cerevisiae deletion strains, locus YCL011C, strain gbp2, hits give low values 1.01 | S. cerevisiae deletion strains, locus YCL016C, strain dcc1, hits give low values 1.01 | S. cerevisiae deletion strains, locus YCL029C, strain bik1, hits give low values 1 | S. cerevisiae deletion strains, locus YCL061C, strain MRC1, hits give low values 1.01 | S. cerevisiae deletion strains, locus YCL069W, strain vba3, hits give low values 1.01 | S. cerevisiae deletion strains, locus YCR088W, strain abp1, hits give low values 1.01 | S. cerevisiae deletion strains, locus YDL005C, strain med2, hits give low values 1.02 | S. cerevisiae deletion strains, locus YDL035C, strain GPR1, hits give low values 1.02 | S. cerevisiae deletion strains, locus YDL040C, strain nat1, hits give low values 1.02 | S. cerevisiae deletion strains, locus YDL074C, strain BRE1, hits give low values 0.999 | S. cerevisiae deletion strains, locus YDL101C, strain DUN1, hits give low values 1 | S. cerevisiae deletion strains, locus YDL134C, strain PPH21, hits give low values 1 | S. cerevisiae deletion strains, locus YDL185W, strain tfp1, hits give low values 1.01 | S. cerevisiae deletion strains, locus YDL192W, strain arf1, hits give low values 1.02 | S. cerevisiae deletion strains, locus YDR001C, strain nth1, hits give low values 1.01 | S. cerevisiae deletion strains, locus YDR069C, strain doa4, hits give low values 1.03 | S. cerevisiae deletion strains, locus YDR101C, strain arx1, hits give low values 0.981 | S. cerevisiae deletion strains, locus YDR137W, strain rgp1, hits give low values 0.984 | S. cerevisiae deletion strains, locus YDR150W, strain NUM1, hits give low values 1.01 | S. cerevisiae deletion strains, locus YDR159W, strain sac3, hits give low values 1.03 | S. cerevisiae deletion strains, locus YDR162C, strain NBP2, hits give low values 1.02 | S. cerevisiae deletion strains, locus YDR195W, strain ref2 1.01 | S. cerevisiae deletion strains, locus YDR297W, strain sur2, hits give low values 1.01 | S. cerevisiae deletion strains, locus YDR318W, strain mcm21, hits give low values 1.01 | S. cerevisiae deletion strains, locus YDR334W, strain swr1, hits give low values 1.02 | S. cerevisiae deletion strains, locus YDR335W, strain msn5, hits give low values 1.03 | S. cerevisiae deletion strains, locus YDR388W, hits give low values 1.01 | S. cerevisiae deletion strains, locus YDR392W, strain spt3, hits give low values 1.03 | S. cerevisiae deletion strains, locus YDR502C, strain sam2, hits give low values 1.01 | S. cerevisiae deletion strains, locus YEL003W, strain gim4, hits give low values 1.02 | S. cerevisiae deletion strains, locus YEL037C, strain rad23, hits give low values 1.01 | S. cerevisiae deletion strains, locus YEL061C, strain CIN8 (second series), hits give low values 1.01 | S. cerevisiae deletion strains, locus YEL061C, strain CIN8, hits give low values 1.01 | S. cerevisiae deletion strains, locus YER015W, strain faa2, hits give low values 1.01 | S. cerevisiae deletion strains, locus YER016W, strain bim1, hits give low values 1.02 | S. cerevisiae deletion strains, locus YER110C, hits give low values 1.01 | S. cerevisiae deletion strains, locus YER111C, strain swi4, hits give low values 1.01 | S. cerevisiae deletion strains, locus YER155C, strain BEM2 (second series), hits give low values 1.03 | S. cerevisiae deletion strains, locus YER155C, strain BEM2, hits give low values 1 | S. cerevisiae deletion strains, locus YER167W, strain BCK2, hits give low values 1.01 | S. cerevisiae deletion strains, locus YFR010W, strain ubp6, hits give low values 1.02 | S. cerevisiae deletion strains, locus YGL078C, strain dbp3, hits give low values 1.01 | S. cerevisiae deletion strains, locus YGL086W, strain mad1, hits give low values 0.997 | S. cerevisiae deletion strains, locus YGL167C, strain pmr1, hits give low values 0.956 | S. cerevisiae deletion strains, locus YGL173C, strain kem1, hits give low values 1.01 | S. cerevisiae deletion strains, locus YGL227W, strain vid30, hits give low values 1.01 | S. cerevisiae deletion strains, locus YGL240W, strain doc1, hits give low values 1.01 | S. cerevisiae deletion strains, locus YGL248W, strain PDE1, hits give low values 1 | S. cerevisiae deletion strains, locus YGL253W, strain hxk2, hits give low values 1.02 | S. cerevisiae deletion strains, locus YGR078C, strain PAC10, hits give low values 1.02 | S. cerevisiae deletion strains, locus YGR135W, strain pre9, hits give low values 1.03 | S. cerevisiae deletion strains, locus YGR252W, strain gcn5, hits give low values 1.02 | S. cerevisiae deletion strains, locus YHR013C, strain ard1, hits give low values 1.05 | S. cerevisiae deletion strains, locus YHR027C, strain rpn1, hits give low values 1.01 | S. cerevisiae deletion strains, locus YHR030C, strain SLT2, hits give low values 1.02 | S. cerevisiae deletion strains, locus YHR079C, strain IRE1 (second series), hits give low values 1.01 | S. cerevisiae deletion strains, locus YHR094C, strain hxt1, hits give low values 1.01 | S. cerevisiae deletion strains, locus YHR129C, strain ARP1, hits give low values 1.01 | S. cerevisiae deletion strains, locus YHR142W, strain chs7, hits give low values 1.01 | S. cerevisiae deletion strains, locus YHR200W, strain rpn10, hits give low values 1 | S. cerevisiae deletion strains, locus YIL066C, strain RNR3, hits give low values 1 | S. cerevisiae deletion strains, locus YIL073C, strain SPO22, hits give low values 1.05 | S. cerevisiae deletion strains, locus YIL125W, strain kgd1, hits give low values 1 | S. cerevisiae deletion strains, locus YIR030C, strain dcg1, hits give low values 1.01 | S. cerevisiae deletion strains, locus YJL092W, strain hpr5, hits give low values 1.01 | S. cerevisiae deletion strains, locus YJL095W, strain BCK1 (second series), hits give low values 1.02 | S. cerevisiae deletion strains, locus YJL095W, strain BCK1, hits give low values 0.996 | S. cerevisiae deletion strains, locus YJL115W, strain asf1, hits give low values 1.02 | S. cerevisiae deletion strains, locus YJL129C, strain trk1, hits give low values 1.03 | S. cerevisiae deletion strains, locus YJL134W, strain LCB3, hits give low values 1.01 | S. cerevisiae deletion strains, locus YJL154C, strain vps35, hits give low values 1.02 | S. cerevisiae deletion strains, locus YJL164C, strain tpk1, hits give low values 1.02 | S. cerevisiae deletion strains, locus YJL166W, strain qcr8, hits give low values 1.02 | S. cerevisiae deletion strains, locus YJL168C, strain set2, hits give low values 1 | S. cerevisiae deletion strains, locus YJL187C, strain SWE1 (second series), hits give low values 0.993 | S. cerevisiae deletion strains, locus YJL187C, strain SWE1, hits give low values 1.02 | S. cerevisiae deletion strains, locus YJR043C, strain POL32, hits give low values 1.01 | S. cerevisiae deletion strains, locus YJR075W, strain HOC1, hits give low values 1 | S. cerevisiae deletion strains, locus YKL009W, strain mrt4, hits give low values 1.02 | S. cerevisiae deletion strains, locus YKL068W, hits give low values 1 | S. cerevisiae deletion strains, locus YKL085W, strain MDH1 (second series), hits give low values 1.02 | S. cerevisiae deletion strains, locus YKL085W, strain MDH1, hits give low values 1.02 | S. cerevisiae deletion strains, locus YKL160W, strain elf1, hits give low values 1.01 | S. cerevisiae deletion strains, locus YKL190W, strain CNB1, hits give low values 1.02 | S. cerevisiae deletion strains, locus YKR001C, strain vps1, hits give low values 1 | S. cerevisiae deletion strains, locus YKR026C, strain gcn3, hits give low values 1.01 | S. cerevisiae deletion strains, locus YKR091W, strain srl3, hits give low values 1.01 | S. cerevisiae deletion strains, locus YLL001W, strain dnm1, hits give low values 1.01 | S. cerevisiae deletion strains, locus YLL026W, hits give low values 1.01 | S. cerevisiae deletion strains, locus YLL041C, strain sdh2, hits give low values 1.02 | S. cerevisiae deletion strains, locus YLR027C, strain aat2, hits give low values 1.01 | S. cerevisiae deletion strains, locus YLR039C, strain RIC1, hits give low values 1.03 | S. cerevisiae deletion strains, locus YLR058C, strain SHM2, hits give low values 1.01 | S. cerevisiae deletion strains, locus YLR102C, strain apc9, hits give low values 1 | S. cerevisiae deletion strains, locus YLR221C, strain rsa3, hits give low values 1.01 | S. cerevisiae deletion strains, locus YLR258W, strain gsy2, hits give low values 1.01 | S. cerevisiae deletion strains, locus YLR262C, strain YPT6 (second series), hits give low values 1 | S. cerevisiae deletion strains, locus YLR262C, strain YPT6, hits give low values 1 | S. cerevisiae deletion strains, locus YLR268W, strain sec22, hits give low values 1.01 | S. cerevisiae deletion strains, locus YLR320W, strain mms22, hits give low values 1.02 | S. cerevisiae deletion strains, locus YLR330W, strain CHS5, hits give low values 1.01 | S. cerevisiae deletion strains, locus YLR342W, strain FKS1 (second series), hits give low values 1.03 | S. cerevisiae deletion strains, locus YLR342W, strain FKS1, hits give low values 1.02 | S. cerevisiae deletion strains, locus YLR357W, strain rsc2, hits give low values 1.04 | S. cerevisiae deletion strains, locus YLR370C, strain arc18, hits give low values 1.01 | S. cerevisiae deletion strains, locus YLR371W, strain rom2, hits give low values 1 | S. cerevisiae deletion strains, locus YLR384C, strain iki3, hits give low values 1.02 | S. cerevisiae deletion strains, locus YLR418C, strain cdc73, hits give low values 1.04 | S. cerevisiae deletion strains, locus YML016C, strain PPZ1, hits give low values 1.01 | S. cerevisiae deletion strains, locus YML032C, strain rad52, hits give low values 1 | S. cerevisiae deletion strains, locus YML120C, strain ndi1, hits give low values 1.02 | S. cerevisiae deletion strains, locus YML124C, strain tub3, hits give low values 1.01 | S. cerevisiae deletion strains, locus YMR058W, strain fet3, hits give low values 1.02 | S. cerevisiae deletion strains, locus YMR078C, strain ctf18, hits give low values 1.01 | S. cerevisiae deletion strains, locus YMR125W, strain sto1, hits give low values 1.02 | S. cerevisiae deletion strains, locus YMR129W, hits give low values 1.02 | S. cerevisiae deletion strains, locus YMR205C, strain PFK2, hits give low values 1.02 | S. cerevisiae deletion strains, locus YMR223W, strain ubp8, hits give low values 1.04 | S. cerevisiae deletion strains, locus YMR231W, strain pep5, hits give low values 1.01 | S. cerevisiae deletion strains, locus YMR307W, strain GAS1, hits give low values 1.02 | S. cerevisiae deletion strains, locus YNL067W, strain RPL9B, hits give low values 0.999 | S. cerevisiae deletion strains, locus YNL071W, strain lat1, hits give low values 1.01 | S. cerevisiae deletion strains, locus YNL153C, strain GIM3, hits give low values 0.985 | S. cerevisiae deletion strains, locus YNL209W, strain ssb2, hits give low values 1.02 | S. cerevisiae deletion strains, locus YNL233W, strain BNI4, hits give low values 0.982 | S. cerevisiae deletion strains, locus YNL248C, strain rpa49, hits give low values 1 | S. cerevisiae deletion strains, locus YNL250W, strain rad50, hits give low values 1.05 | S. cerevisiae deletion strains, locus YNL271C, strain bni1, hits give low values 1.01 | S. cerevisiae deletion strains, locus YNL298W, strain CLA4, hits give low values 1.02 | S. cerevisiae deletion strains, locus YNL307C, strain MCK1, hits give low values 1.01 | S. cerevisiae deletion strains, locus YNL322C, strain KRE1 (second series), hits give low values 1 | S. cerevisiae deletion strains, locus YNR049C, strain mso1, hits give low values 1.01 | S. cerevisiae deletion strains, locus YNR052C, strain pop2, hits give low values 1 | S. cerevisiae deletion strains, locus YOL006C, strain TOP1, hits give low values 1 | S. cerevisiae deletion strains, locus YOL012C, strain htz1 0.634 | S. cerevisiae deletion strains, locus YOL147C, strain pex11, hits give low values 1.01 | S. cerevisiae deletion strains, locus YOR001W, strain rrp6, hits give low values 1.01 | S. cerevisiae deletion strains, locus YOR061W, strain CKA2, hits give low values 1.01 | S. cerevisiae deletion strains, locus YOR069W, strain VPS5, hits give low values 1 | S. cerevisiae deletion strains, locus YOR070C, strain gyp1, hits give low values 1.02 | S. cerevisiae deletion strains, locus YOR080W, strain dia2, hits give low values 1.03 | S. cerevisiae deletion strains, locus YOR083W, strain WHI5, hits give low values 1.02 | S. cerevisiae deletion strains, locus YOR106W, strain vam3, hits give low values 1.01 | S. cerevisiae deletion strains, locus YOR136W, strain idh2, hits give low values 1 | S. cerevisiae deletion strains, locus YOR144C, strain elg1, hits give low values 1.01 | S. cerevisiae deletion strains, locus YOR184W, strain ser1, hits give low values 1.01 | S. cerevisiae deletion strains, locus YOR265W, strain rbl2, hits give low values 1.02 | S. cerevisiae deletion strains, locus YOR270C, strain vph1, hits give low values 1.03 | S. cerevisiae deletion strains, locus YOR290C, strain snf2, hits give low values 1.01 | S. cerevisiae deletion strains, locus YOR316C, strain cot1, hits give low values 1.01 | S. cerevisiae deletion strains, locus YPL051W, strain arl3, hits give low values 1.01 | S. cerevisiae deletion strains, locus YPL078C, strain atp4, hits give low values 1.02 | S. cerevisiae deletion strains, locus YPL106C, strain sse1, hits give low values 1.03 | S. cerevisiae deletion strains, locus YPL240C, strain hsp82, hits give low values 1.02 | S. cerevisiae deletion strains, locus YPR119W, strain clb2, hits give low values 1.01 | S. cerevisiae deletion strains, locus YPR141C, strain kar3, hits give low values 1 | S. cerevisiae deletion strains, locus YPR163C, strain tif3, hits give low values 1.01 | S. cerevisiae deletion strains, locus YPR167C, strain met16, hits give low values 1 | S. cerevisiae deletion strains, strain wtn01, hits give low values 1.01 | S. cerevisiae strains, strain wild type, hits give low values 1.01
